Here are results for 31 compounds from PubChem BioAssay (Tox21).

Experiment [1] in a line: qHTS assay to identify small molecule antagonists of the sonic hedgehog signaling (Shh) pathway (AID 1259369; calls by dose curve; note: % is set by controls: 0 for no effect and ±100 for the full control effect; nearly all actives have a fitted effect of over 45% in size). An outline of the steps: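 Gli1 transcriptional reporter (firefly Luc) in NIH/3T3 background, conditioned-medium activated. 24hr exposure, luminescence endpoint.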
The nature of experiment [2]: qHTS assay to identify small molecule agonists of the androgen receptor (AR) signaling pathway in the presence of an antagonist - cell viability counter screen (AID 1259379).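 For activity change, negative = cytotoxicity: MDA-kb2 human breast cancer cells carrying an MMTV luciferase reporter; series mostly up to about 92 µM; % is set by controls: 0 for no effect and ±100 for the full control effect.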 Note: nearly all actives have a fitted effect of over 25% in size. Note: potency is the fitted concentration of half-maximal effect. The gist of the method: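 Counter screen for cell viability run in parallel with the AR agonist-mode luciferase assay. MDA-kb2 cells were co-treated with nilutamide (3.0uM final) and compounds, then incubated 16 hr at 37C, and CellTiter-Fluor fluorescence was measured.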
(In general: In qHTS, concentration-response curves come from the screen itself.)

Experiment [3] is described as follows: qHTS assay to identify small molecule agonists of the estrogen receptor beta (ER-beta) signaling pathway - cell viability counter screen (AID 1259380). For activity change, negative = cytotoxicity: % is set by controls: 0 for no effect and ±100 for the full control effect. Note: nearly all actives have a fitted effect of over 30% in size. Note: potency is the fitted concentration of half-maximal effect. The gist of the method:
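In this qHTS counter screen, HEK293T cells carrying an ER-beta/UAS beta-lactamase reporter, grown in 2% charcoal-stripped FBS, received compound for 16 hr; ATP-based CellTiter-Glo luminescence was then read after 30 min at room temperature.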

Experiment [4] can be described thus: qHTS assay to identify small molecule antagonists of the estrogen receptor beta (ER-beta) signaling pathway - cell viability counter screen (AID 1259382). Note: nearly all actives have a fitted effect of over 55% in size. Note: potency is the fitted concentration of half-maximal effect. The gist of the method:
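HEK293T ER-beta-UAS-bla, 2% charcoal-stripped FBS; compounds + 1nM E2 16 hr 37C; CellTiter-Glo luminescence, 30 min RT.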

The nature of experiment [5]: qHTS assay to identify small molecule agonists or antagonists of the thyroid stimulating hormone receptor (TSHR) signaling pathway - wild type cell line counter screen (AID 1259384; calls by dose curve; note: % is set by controls: 0 for no effect and ±100 for the full control effect). An outline of the steps: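 Counter screen in untransfected Hek293: compounds (15-point titration, triplicate) plus phosphodiesterase inhibitor Ro20-1724 added after 18 h plating; 30 min RT. Intracellular cAMP via competitive d2/cryptate immunoassay, 1 h incubation.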

Experiment [6] deals with Thyrotropin receptor (Homo sapiens) (UniProt P16473). The experiment in a line: qHTS assay to identify small molecule antagonists of the thyroid stimulating hormone receptor (TSHR) signaling pathway (AID 1259385; calls by dose curve; note: % is set by controls: 0 for no effect and ±100 for the full control effect; nearly all actives have a fitted effect of over 20% in size). An outline of the steps:
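Antagonist mode: compound-treated TSHR-expressing HEK293 cells were stimulated with 1.5 ng/mL TSH (final) in presence of Ro20-1724 for 30 min at RT. HTRF cAMP detection after 1 h; each compound tested at 15 concentrations, triplicate.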

Experiment [7] addresses Estrogen receptor (Homo sapiens) (UniProt P03372). Put plainly: qHTS assay to identify small molecule agonists of the estrogen receptor alpha (ER-alpha) signaling pathway in the presence of an antagonist (AID 1259383; calls by dose curve; note: top concentration of the series differs between compounds; % is set by controls: 0 for no effect and ±100 for the full control effect; nearly all actives have a fitted effect of over 15% in size). The gist of the method:
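ER-alpha agonism measured under antagonist challenge: 10.0nM ICI-182,780 (final) plus compound, 15 concentrations, 22hr, VM7Luc4E2 ERE-luciferase cells. Read by luminescence.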

The target in experiment [8] is Androgen receptor (Homo sapiens) (UniProt P10275). Put plainly: qHTS assay to identify small molecule agonists of the androgen receptor (AR) signaling pathway in the presence of an antagonist (AID 1259381; calls by dose curve; note: nearly all actives have a fitted effect of over 15% in size; note: potency is the fitted concentration of half-maximal effect). An outline of the steps:
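AR antagonist background: nilutamide 3.0uM final. Cell line: MDA-kb2, MMTV-driven luciferase, responsive to both AR and GR. Exposure 16hr, 37C, no CO2; ONE-Glo luminescence.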

The target in experiment [9] is Estrogen receptor beta (Homo sapiens) (UniProt Q92731). The experiment in a line: qHTS assay to identify small molecule agonists of the estrogen receptor beta (ER-beta) signaling pathway (AID 1259377; active = well fitted activation curve with a large enough effect in the signal ratio in the repeat runs, not every such curve was filed as active; the % refers to the signal ratio; note: % is set by controls: 0 for no effect and ±100 for the full control effect). An outline of the steps:
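qHTS in ER-beta-UAS-bla HEK293T cells: 6 hr settling, then 16 hr compound at 37C, then LiveBLAzer substrate 2 h at RT before fluorescence reading.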

The target is the same in experiment [10]. Put plainly: qHTS assay to identify small molecule antagonists of the estrogen receptor beta (ER-beta) signaling pathway (AID 1259378; active = well fitted inhibition curve with a large enough effect in the signal ratio in the repeat runs, not every such curve was filed as active; the % refers to the signal ratio; note: potency is the fitted concentration of half-maximal effect). The gist of the method:
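Antagonist mode: compounds added to beta-lactamase reporter HEK293T ER-beta-UAS cells stimulated with E2 (1nM final), 16 hr at 37C. LiveBLAzer B/G FRET substrate, 2 hours room temperature, fluorescence read-out.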

A number with no mark means an inactive call. Records with an inconclusive call do not appear. The source made the active and inactive calls. Unless noted, calls come from the whole dose curve; as a rule, active = well fitted curve in the direction sought with a large enough effect in the repeat runs; inconclusive = weak or mixed curves; inactive = no such curve, though single readings can be large; an effect the other way counts as inactive or inconclusive.

Sequence of Androgen receptor (Homo sapiens) (P10275 whole entry, looked up): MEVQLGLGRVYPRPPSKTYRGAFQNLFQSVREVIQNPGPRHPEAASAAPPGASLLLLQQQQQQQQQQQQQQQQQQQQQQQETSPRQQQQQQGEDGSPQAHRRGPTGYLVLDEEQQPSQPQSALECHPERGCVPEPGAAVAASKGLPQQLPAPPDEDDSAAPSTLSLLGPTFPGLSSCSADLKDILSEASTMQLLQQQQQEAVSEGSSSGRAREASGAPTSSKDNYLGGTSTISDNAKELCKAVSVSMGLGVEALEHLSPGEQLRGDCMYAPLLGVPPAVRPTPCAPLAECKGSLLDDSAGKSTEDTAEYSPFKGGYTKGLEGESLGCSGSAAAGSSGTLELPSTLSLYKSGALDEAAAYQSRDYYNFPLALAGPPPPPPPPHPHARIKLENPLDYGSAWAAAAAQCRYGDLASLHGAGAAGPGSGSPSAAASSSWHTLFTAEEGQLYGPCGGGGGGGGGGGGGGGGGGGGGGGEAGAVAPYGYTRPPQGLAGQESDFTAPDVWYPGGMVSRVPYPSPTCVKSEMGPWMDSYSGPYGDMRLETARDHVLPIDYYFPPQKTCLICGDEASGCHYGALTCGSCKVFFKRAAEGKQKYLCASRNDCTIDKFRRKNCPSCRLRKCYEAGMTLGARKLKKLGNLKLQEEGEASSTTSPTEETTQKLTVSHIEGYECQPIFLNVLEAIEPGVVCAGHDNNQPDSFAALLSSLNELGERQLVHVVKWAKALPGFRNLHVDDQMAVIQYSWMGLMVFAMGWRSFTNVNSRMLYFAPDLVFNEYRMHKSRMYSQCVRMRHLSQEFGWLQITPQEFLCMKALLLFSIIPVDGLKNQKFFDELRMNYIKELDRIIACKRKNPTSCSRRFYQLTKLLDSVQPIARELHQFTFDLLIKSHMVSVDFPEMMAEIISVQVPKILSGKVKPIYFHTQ
Sequence of Estrogen receptor (Homo sapiens) (P03372 whole entry, looked up): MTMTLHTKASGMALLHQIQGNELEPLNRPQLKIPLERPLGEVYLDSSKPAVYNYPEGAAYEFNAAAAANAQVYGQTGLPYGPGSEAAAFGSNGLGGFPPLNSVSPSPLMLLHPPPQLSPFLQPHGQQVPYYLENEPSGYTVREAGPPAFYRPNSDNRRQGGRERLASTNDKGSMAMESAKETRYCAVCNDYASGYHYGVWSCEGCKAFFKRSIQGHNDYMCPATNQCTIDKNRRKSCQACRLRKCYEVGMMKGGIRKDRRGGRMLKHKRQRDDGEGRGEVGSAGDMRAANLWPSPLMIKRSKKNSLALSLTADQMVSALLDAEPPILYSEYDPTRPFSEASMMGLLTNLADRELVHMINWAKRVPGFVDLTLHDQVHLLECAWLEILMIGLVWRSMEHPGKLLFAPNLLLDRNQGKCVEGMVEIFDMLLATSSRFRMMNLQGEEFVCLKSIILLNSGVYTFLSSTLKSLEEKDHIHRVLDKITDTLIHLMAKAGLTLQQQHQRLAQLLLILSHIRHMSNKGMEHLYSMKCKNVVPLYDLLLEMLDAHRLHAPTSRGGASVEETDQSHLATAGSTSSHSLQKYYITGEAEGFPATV
Sequence of Thyrotropin receptor (Homo sapiens) (P16473 whole entry, looked up): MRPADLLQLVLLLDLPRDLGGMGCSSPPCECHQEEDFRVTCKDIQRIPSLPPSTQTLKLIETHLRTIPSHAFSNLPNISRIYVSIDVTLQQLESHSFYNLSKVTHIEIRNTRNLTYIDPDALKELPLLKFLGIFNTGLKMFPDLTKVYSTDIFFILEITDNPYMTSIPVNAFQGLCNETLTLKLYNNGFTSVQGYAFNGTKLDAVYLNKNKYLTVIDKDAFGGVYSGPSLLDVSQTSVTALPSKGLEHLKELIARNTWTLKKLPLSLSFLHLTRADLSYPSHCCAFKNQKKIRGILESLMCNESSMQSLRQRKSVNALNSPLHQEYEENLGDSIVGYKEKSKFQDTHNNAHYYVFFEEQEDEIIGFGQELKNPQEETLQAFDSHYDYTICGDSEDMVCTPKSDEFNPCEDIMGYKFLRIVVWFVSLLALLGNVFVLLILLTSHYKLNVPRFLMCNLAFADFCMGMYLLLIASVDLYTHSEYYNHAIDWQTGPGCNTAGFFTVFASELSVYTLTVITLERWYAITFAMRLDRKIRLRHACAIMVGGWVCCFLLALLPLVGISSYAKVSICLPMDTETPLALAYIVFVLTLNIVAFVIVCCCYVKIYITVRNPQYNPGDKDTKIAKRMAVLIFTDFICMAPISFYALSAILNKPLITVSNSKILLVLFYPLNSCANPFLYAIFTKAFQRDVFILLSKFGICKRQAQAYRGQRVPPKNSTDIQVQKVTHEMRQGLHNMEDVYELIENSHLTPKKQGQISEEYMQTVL
Sequence of Estrogen receptor beta (Homo sapiens) (Q92731 whole entry, looked up): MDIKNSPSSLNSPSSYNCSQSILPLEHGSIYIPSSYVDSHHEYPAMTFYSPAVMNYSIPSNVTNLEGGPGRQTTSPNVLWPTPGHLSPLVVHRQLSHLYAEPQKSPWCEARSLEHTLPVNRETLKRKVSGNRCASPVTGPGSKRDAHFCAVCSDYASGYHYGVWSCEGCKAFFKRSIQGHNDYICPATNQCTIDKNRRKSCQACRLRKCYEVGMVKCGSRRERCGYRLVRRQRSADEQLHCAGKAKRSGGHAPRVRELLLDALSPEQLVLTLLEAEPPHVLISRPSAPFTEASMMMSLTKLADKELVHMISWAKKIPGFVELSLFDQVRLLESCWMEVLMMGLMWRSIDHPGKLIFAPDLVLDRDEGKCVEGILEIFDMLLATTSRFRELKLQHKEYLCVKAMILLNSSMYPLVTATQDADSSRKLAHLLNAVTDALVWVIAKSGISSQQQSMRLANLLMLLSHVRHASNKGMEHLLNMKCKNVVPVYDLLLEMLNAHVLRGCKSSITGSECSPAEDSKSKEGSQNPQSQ

With `CN=C=O`, the Potency entry in experiment [1], in experiment [2], in experiment [3], in [4], in [5] and in experiment [6] was “inactive” throughout.

On to `CSC(C)(C)/C=N/O`, for which the Potency result in experiment [1], in experiment [2], in experiment [4], in experiment [7], in [5] and in experiment [6] was “inactive” each time.

As for `Clc1c(Cl)c(Cl)c(Cl)c(Cl)c1Cl`, the figures for the activity change, negative = inhibition in experiment [1] and in [6] were 3.84% [at 8.39 µM] and 2.16% [at 8.39 µM], respectively. Besides, the results for the activity change, negative = cytotoxicity in experiment [2], in experiment [3] and in [4] were 1.03% [at 8.39 µM], 0.531% [at 8.39 µM] and 8.34% [at 8.39 µM], respectively. The cAMP activity change in [5] was -1.12% [at 8.39 µM, active compounds read high].

`CC1CCCC1`: the Potency result in experiment [1], in experiment [3], in [4], in experiment [5] and in experiment [6] was “inactive” each time.

In the case of `N#CCCl`, the Potency result in experiment [1], in experiment [7], in [5] and in experiment [6] was “inactive” in each case. Besides, the Potency in experiment [3] was 25.4 µM (active).

Take `CCCN`: the Potency result in [1], in [2], in [3], in experiment [4], in experiment [5] and in experiment [6] was “inactive” throughout.

Turning to `S=C=Nc1ccccc1`, the Potency entry in experiment [1], in experiment [2], in experiment [8], in [4] and in [7] was “inactive” in each case.

`CCCCCCCc1ccc(O)cc1`: the Potency entry in experiment [9], in experiment [2], in experiment [8], in experiment [7], in experiment [5] and in experiment [6] was “inactive” in each case. Further, the results for the Potency in experiment [10], in experiment [3] and in experiment [4] were 54.5 µM (active), 54.5 µM (active) and 48.6 µM (active), respectively.

Turning to `O=S1(=O)OCC2C(CO1)C1(Cl)C(Cl)=C(Cl)C2(Cl)C1(Cl)Cl` (stereo not given), the Potency result in [1], in experiment [4], in experiment [7] and in [5] was “inactive” each time.

As to `CC(=O)[O-].CC(=O)[O-].CC(=O)[O-].[Cr+3]`, the Potency result in experiment [2], in experiment [3] and in [4] was “inactive” throughout.

On to `c1cc[n+]2c(c1)-c1cccc[n+]1CC2`, for which the Potency entry in experiment [2], in experiment [3], in experiment [4], in experiment [7], in experiment [5] and in [6] was “inactive” in each case.

For `CO/N=C(\C(=O)OC)c1ccccc1CO/N=C(\C)c1cccc(C(F)(F)F)c1`, the Potency in experiment [2] was 12.2 µM (active). For the same compound, the Potency result in experiment [4] and in experiment [5] was “inactive” each time.

On to `N#Cc1c[nH]cc1-c1cccc2c1OC(F)(F)O2`, for which, in experiment [3], the Potency was 21.7 µM (active). Moreover, the Potency entry in experiment [7], in experiment [5] and in experiment [6] was “inactive” in each case.

In the case of `Oc1ccc(Cl)c(Cl)c1`, the Potency entry in experiment [2], in experiment [4], in experiment [7], in [5] and in experiment [6] was “inactive” in each case.

As for `CC(C)(C)c1ccc(OP(=O)(Oc2ccccc2)Oc2ccccc2)cc1`, the Potency entry in experiment [9], in experiment [2] and in experiment [7] was “inactive” in each case.

Consider `COC(=O)C(C)N(C(=O)c1ccco1)c1c(C)cccc1C` (stereo not given), for which the Potency entry in experiment [9], in experiment [2], in experiment [3], in [4], in [7] and in experiment [5] was “inactive” in each case. In addition, in [6], the Potency result was “inactive”.

As to `C[C@@H]1CC2=CC(=O)CC[C@@H]2[C@H]2CC[C@@]3(C)[C@@H](CC[C@]3(C)O)[C@@H]21`, the Potency result in experiment [2], in experiment [3], in experiment [4] and in [5] was “inactive” each time.

Consider `O=c1[nH]c2cc(Cl)ccc2n1C1CCNCC1`, for which the Potency result in experiment [2], in experiment [3], in experiment [8], in [4], in [7] and in [5] was “inactive” throughout. For the same compound, the Potency entry in experiment [6] is “inactive”.

Take `COP(=S)(OC)Oc1ccc([N+](=O)[O-])c(C)c1`: the Potency entry in experiment [9], in experiment [2], in experiment [4], in experiment [7] and in experiment [6] was “inactive” each time.

For the compound `O=c1c2ccccc2c(=O)c2c1cc(Cl)c1[nH]c3c([nH]c12)c(Cl)cc1c(=O)c2ccccc2c(=O)c13`, the Potency entry in experiment [2], in [3], in experiment [4], in experiment [7], in experiment [5] and in experiment [6] was “inactive” throughout.

With `Cc1ccccc1OP(=O)(Oc1ccccc1C)Oc1ccccc1C`, the Potency entry in [2], in experiment [8], in experiment [7], in [5] and in experiment [6] was “inactive” throughout.

Consider `CO/N=C(/C1=NOCCO1)c1ccccc1Oc1ncnc(Oc2ccccc2Cl)c1F`, for which the values for the Potency in experiment [2] and in [3] were 15.3 µM (active) and 21.7 µM (active), respectively. Moreover, the Potency entry in experiment [4] and in [7] was “inactive” throughout.

For the compound `CN1CCc2cc3c(cc2C1O)OCO3` (stereo not given), the Potency result in experiment [3] and in [4] was “inactive” in each case.

For the compound `O=[N+]([O-])[O-].[Tl+]`, the Potency entry in experiment [2], in [4], in experiment [5] and in experiment [6] was “inactive” each time. For the same compound, the Potency in [3] was 0.346 µM (active).

Take `CN1C2CCC(C)(C)C1CC(OC(=O)C(O)(c1cccs1)c1cccs1)C2` (stereo not given): the Potency entry in [2], in [3], in experiment [4], in experiment [7], in experiment [5] and in experiment [6] was “inactive” in each case.

Take `O.O.O.O=C([O-])[C@H]([O-])[C@@H]([O-])C(=O)[O-].O=C([O-])[C@H]([O-])[C@@H]([O-])C(=O)[O-].[K+].[K+].[Sb+3].[Sb+3]`: the Potency in experiment [2] was 17.3 µM (active). For the same compound, the Potency result in [3], in experiment [4] and in experiment [7] was “inactive” in each case.

Consider `CCCC[N+]1(C)CCCC1` (tested in a mixture with another compound), for which the Potency entry in experiment [2], in experiment [3] and in experiment [4] was “inactive” in each case.

As to `CC#C[C@]1(O)CC[C@H]2[C@@H]3C[C@H](C)C4=CC(=O)CC[C@]4(C)[C@H]3CC[C@@]21C`, the Potency entry in experiment [2], in [4], in experiment [7], in [5] and in experiment [6] was “inactive” in each case. The Potency in experiment [8] was 0.237 µM (active).

As for `CCCCN(CCCC)C(=S)[S-].CCCCN(CCCC)C(=S)[S-].[Ni+2]`, the Potency entry in experiment [2], in [3], in experiment [4] and in experiment [7] was “inactive” throughout.

Turning to `O=C(Nc1ccc(F)cc1F)c1cccnc1Oc1cccc(C(F)(F)F)c1`, the Potency entry in experiment [9], in experiment [2], in experiment [3], in [4], in experiment [5] and in [6] was “inactive” in each case.

As to `O=C1C[C@@H]2OCC=C3CN4CC[C@]56c7ccccc7N1[C@H]5[C@H]2[C@H]3C[C@H]46`, the Potency entry in experiment [2], in experiment [3], in experiment [4], in experiment [5] and in experiment [6] was “inactive” each time.
